The list is not random: actives were taken first. Their share in the collection is about 1.6%.
KCNQ2 inh = rat KCNQ2 potassium channel inhibitors, primary screen, cell-based, CHO-K1, FluxOR thallium flux, B-score | Potassium voltage-gated channel subfamily KQT member 2 (Rattus norvegicus), O88943 | 20 min; stronger effect = lower value | B-score at 10 µM | 310,000 tested, 1.1% active;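 active means fluorescence ratio B-score at most minus 3 library SDs, with starting brightness B-score within 2 library SDs, cut at about -5.5 in these data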
Target sequence (O88943 whole entry, looked up): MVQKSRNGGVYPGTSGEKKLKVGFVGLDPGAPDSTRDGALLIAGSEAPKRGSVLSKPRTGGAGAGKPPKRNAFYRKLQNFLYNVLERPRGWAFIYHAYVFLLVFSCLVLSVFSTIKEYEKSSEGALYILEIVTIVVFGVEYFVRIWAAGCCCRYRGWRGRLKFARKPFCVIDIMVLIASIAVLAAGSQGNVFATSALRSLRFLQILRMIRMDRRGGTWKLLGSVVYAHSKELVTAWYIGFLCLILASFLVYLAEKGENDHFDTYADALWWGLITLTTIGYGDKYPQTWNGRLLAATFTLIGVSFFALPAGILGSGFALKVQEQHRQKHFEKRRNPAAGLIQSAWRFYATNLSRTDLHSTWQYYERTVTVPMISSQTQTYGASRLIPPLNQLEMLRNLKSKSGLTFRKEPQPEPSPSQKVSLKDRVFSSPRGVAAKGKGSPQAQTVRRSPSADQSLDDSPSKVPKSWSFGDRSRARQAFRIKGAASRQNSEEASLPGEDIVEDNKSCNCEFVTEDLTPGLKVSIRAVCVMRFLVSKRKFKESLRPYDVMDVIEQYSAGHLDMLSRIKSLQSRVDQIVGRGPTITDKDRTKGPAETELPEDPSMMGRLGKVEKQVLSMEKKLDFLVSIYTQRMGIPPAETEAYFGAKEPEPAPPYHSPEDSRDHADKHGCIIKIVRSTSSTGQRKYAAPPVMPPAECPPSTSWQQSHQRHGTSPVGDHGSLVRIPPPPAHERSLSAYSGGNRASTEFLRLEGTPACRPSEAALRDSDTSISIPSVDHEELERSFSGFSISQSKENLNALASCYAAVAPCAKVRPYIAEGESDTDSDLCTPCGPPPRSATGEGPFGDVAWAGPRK
KCNQ2 pot = potentiators of rat KCNQ2 potassium channel. Potassium voltage-gated channel subfamily KQT member 2 (Rattus norvegicus), O88943. CHO-K1 KCNQ2, FluxOR thallium flux fluorescence; stronger effect = higher value. B-score at 10 µM. 310,000 tested, 0.54% active. AID 2239, 2010;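 active means fluorescence ratio B-score at least 3 SD of library B-scores, with initial fluorescence B-score within 3 of them, cut at about 5.3 in these data; same plate scores as AID 2156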;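 further: B-score of peak minus minimum over baseline fluorescence ratio after K+ and Tl+ stimulus; positive B-score means potentiation of KCNQ2 with more thallium influx and brighter signal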
Numbers stand for hits; . = inactive; / = no result given.

SMILES | KCNQ2 inh | KCNQ2 pot
COc1ccccc1C1=Nn2c(COc3ccccc3)nnc2SC1 | . | /
CC(Sc1ccc(Cl)cc1)C(=O)NNC(=O)c1ccccc1O (configuration not stated) | . | .
Cn1c(SCC(=O)Nc2nncs2)nnc1C1CC1 | . | .
CC(c1ccco1)N(C(=O)c1ccccc1F)c1ccccn1 (configuration not stated) | . | .
O=C(CSc1ccc(F)cc1)Nc1ccc(N2CCOCC2)cc1 | . | .
COC(=O)c1c(NC(=O)c2ccco2)sc2c1CCC2 | . | /
CC(=O)Nc1ccc(NC(=O)C2CCN(C(=O)NC3CCCCC3)CC2)cc1 | . | .
CCCNC(=O)Cc1ccsc1 | -7.8 | .
CC(Oc1cccc(Cl)c1)C(=O)Nc1ccccc1C(=O)N1CCCCC1 (configuration not stated) | . | /
CC1CC(C)CN(C(=O)c2ccc3c(c2)N(Cc2ccccc2)CCS3)C1 (configuration not stated) | -6.19 | .
COc1ccc(NC(=O)CNC(=O)C23CC4CC(CC(C4)C2)C3)c(OC)c1 | . | /
O=C(CSCc1cccc(Cl)c1)OCc1nc2ccsc2c(=O)[nH]1 | . | .
O=C(Oc1c(-c2ccccc2)oc2ccccc2c1=O)c1ccccc1 | . | /
Oc1c(Br)cc(Cl)cc1C=Nc1ccccc1Br | . | 8.36
CCOc1ccccc1N(CC(=O)NCCc1ccccc1)C(=O)CCC(=O)Nc1ccccn1 | . | .
Cc1ccc(-c2noc(CCCOc3ccc(Cl)cc3Cl)n2)cc1 | -7.3 | .
CCN1/C(=C/c2ccc3ccccc3[n+]2CC)C=Cc2ccccc21 | -15 | .
CCOC(=O)CSc1nc2ccccc2c(=O)n1C1CCCC1 | -5.75 | .
Cc1cccc(NC(=O)CC(=O)Nc2cccc(C)c2)c1 | . | /
C[C@@H](C(=O)NCC1CC1)[C@@H]1C[C@@]1(C)[C@@H](NC(=O)OCc1ccccc1)c1ccccc1 | . | /
Cc1ccc(NC(=S)NNC(=O)C2CC2c2ccc(C)cc2)cc1 (configuration not stated) | . | /
CC(=O)Nc1ccc2c(c1)N(S(=O)(=O)c1cccs1)CCC2 | . | .
CC(=O)N(Cc1ccc(Br)cc1)c1cccc(C)c1C | -6.5 | .
CC(=O)CC1(O)C(=O)N(Cc2ccccc2)c2ccccc21 (configuration not stated) | . | .
CCc1cccc(NC(=O)CCNS(=O)(=O)c2ccc3c(c2)oc(=O)n3C)c1 | . | .
SMILES | KCNQ2 inh | KCNQ2 pot
Cc1cc(C)cc(NC(=O)C2(c3ccccc3)CC2(Cl)Cl)c1 (configuration not stated) | -6.3 | .
Cc1cccc(NC(=O)NNC(=O)COc2ccc3ccccc3c2)c1 | . | /
COc1ccc(/C(N)=N/OC(=O)C2CCC(=O)N2S(=O)(=O)c2ccc(C)cc2)cc1OC (configuration not stated) | . | .
COc1cc(NC2=Nc3cccc4cccc2c34)cc(OC)c1OC | -6.03 | .
COC(=O)C1CCCN1C(=O)COc1ccc(Br)cc1Cl (configuration not stated) | . | 6.63
COc1ccc(C(=O)CC(=O)c2ccccc2)cc1 | . | .
CCC(Oc1ccccc1)C(=O)Nc1nnc(S(=O)(=O)N2CCCC2)s1 (configuration not stated) | . | /
CN(C)/C=C1\C(=O)N(C)N=C1C(F)(F)F | . | .
CC(C)c1nc(SCC(=O)N2CCOCC2)c2c(=O)n(C)c(=O)n(C)c2n1 | . | .
Cc1ccccc1NC(=O)c1c(C)nc(SCC(=O)OCc2ccccc2)c(C#N)c1-c1ccc(F)cc1 | -7 | .
Cc1ccc(S(=O)(=O)N(CC(=O)NCc2ccco2)Cc2ccc(F)cc2)cc1 | -7.28 | .
O=C(NCc1ccccc1)C1CCN(c2nc(-c3ccccc3)nc3c2CCC3)CC1 | -5.79 | .
N=c1c(C(=O)NCCN2CCOCC2)cc2c(=O)n3ccccc3nc2n1CCc1ccccc1 | . | .
Cc1cc(C)cc(NC(=O)C(OC(=O)C2=COCCO2)c2ccccc2)c1 (configuration not stated) | -6.63 | .
N#Cc1c(NCCCO)nc(-c2ccco2)c2c1CCCC2 | . | .
COc1ccccc1/C=N/NC(=O)c1cc2c(ccc3ccccc32)o1 | -6.43 | .
O=C(NCC1(c2ccccc2)CCCC1)C1(c2ccccc2)CCCC1 | -7 | .
COc1ccccc1C(=O)Nc1nnc(-c2ccc(F)cc2)s1 | . | /
CCc1ccccc1N(C)S(=O)(=O)c1cc(-c2cc(C)no2)ccc1OC | . | /
COc1ccc(C(=O)COC(=O)CN2C(=O)C3C4CCC(C4)C3C2=O)cc1 (configuration not stated) | . | /
CC(=O)Nc1ccc(-c2csc(-c3cccnc3)n2)cc1 | . | .
O=C(NCCc1ccccc1)c1ccc(-c2ccc(F)cc2)o1 | -5.8 | .
COc1cc(C)c(Cl)cc1S(=O)(=O)NCc1ccco1 | . | .
COc1ccc(C(=O)NCC(c2ccco2)N2CCc3ccccc3C2)cc1 (configuration not stated) | . | /
CCC(=O)N(CCC(c1ccco1)c1ccccc1OC)Cc1cccs1 (configuration not stated) | . | /
SMILES | KCNQ2 inh | KCNQ2 pot
COc1ccc(Nc2ccc(Cl)nn2)cc1 | . | .
CCN(CC(=O)Nc1cc(S(=O)(=O)N2CCCCC2)ccc1Cl)Cc1ccccc1 | -7.8 | .
CN(C)S(=O)(=O)c1cc(NC(=O)CSc2nn(-c3ccc(Cl)cc3)c(=S)s2)ccc1Cl | . | /
CCN1C(=O)C(CC(=O)Nc2ccc(F)cc2)N(CCc2ccc(OC)cc2)C1=S (configuration not stated) | -6.67 | .
Cc1cc2c(=O)n(C)c(SCC(=O)Nc3ccccc3C)nc2s1 | . | /
CCC(C)Sc1cc(-c2nc3ccccn3c2NC2CCCCC2)ccc1OC (configuration not stated) | . | .
COc1ccccc1OCCNc1cc(N2CCCCC2)ccc1[N+](=O)[O-] | . | /
O=S(=O)(NC1c2cccc3cccc(c23)C1Sc1ncccn1)c1ccc(Cl)cc1 (configuration not stated) | -6.31 | .
CCOC(=O)N1c2ccccc2Sc2ccccc21 | . | /
CC(=O)Nc1cccc(NC(=O)CSc2nc(=O)n3cccc(C)c3n2)c1 | . | /
COC(=O)/C=C/c1ccc2c(c1)OCO2 | . | .
N#Cc1ccsc1NC(=O)C1CCN(C(=O)c2ccc(Cl)cc2)CC1 | . | /
COc1cc(-c2nc(C(=O)NCC3CCCO3)cc3c2[nH]c2ccccc23)cc(OC)c1OC (configuration not stated) | -6.7 | .
C=CCSc1nc(NC)c2sccc2n1 | . | /
CCOC(=O)CSc1ncc(OC)c(Sc2ccc(Cl)cc2)n1 | . | /
O=C(CC1C(=O)N(c2ccccc2)C(=S)N1c1ccccc1)c1ccccc1 (configuration not stated) | . | /
O=C(COC(=O)CC(c1ccccc1)c1ccccc1)Nc1cccc(F)c1 | . | /
